Where a chain is given by its changes, count along the chain named.

Holding throughout (experiment): yeast three-hybrid, YBZ-1, SC-Leu-His + 0.5 mM 3-AT, 4 days
Holding throughout (conditions): tags: N-Gal4 AD-HA kept; label: inside an RPR1-promoter hybrid RNA with tandem MS2 sites; ssRNA

One assay has as its target PUM1 PUF domain R1-KIR (Homo sapiens, UniProt Q14671 828-1176, S863K;R864I;Q867R). In outline: (§1)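 Repeat regions from input (SC-Leu) and selection (SC-Leu-His + 0.5 mM 3-AT) plates were PCR-amplified and Illumina-sequenced after four days of growth. The cells were strain YBZ-1 with a LexA–MS2 coat fusion and a HIS3 reporter, co-expressing Pumilio-1 PUF domain libraries and matching RNA elements from a centromeric plasmid. The interaction score is the log change in variant frequency from input to selection, taken in log2 with a pseudocount of 1 for absent variants.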

For another assay, the target named is T1, PUM1 PUF domain R6-QFR (Homo sapiens, UniProt Q14671 828-1176, N1043Q;Y1044F;Q1047R).
T1 sequence: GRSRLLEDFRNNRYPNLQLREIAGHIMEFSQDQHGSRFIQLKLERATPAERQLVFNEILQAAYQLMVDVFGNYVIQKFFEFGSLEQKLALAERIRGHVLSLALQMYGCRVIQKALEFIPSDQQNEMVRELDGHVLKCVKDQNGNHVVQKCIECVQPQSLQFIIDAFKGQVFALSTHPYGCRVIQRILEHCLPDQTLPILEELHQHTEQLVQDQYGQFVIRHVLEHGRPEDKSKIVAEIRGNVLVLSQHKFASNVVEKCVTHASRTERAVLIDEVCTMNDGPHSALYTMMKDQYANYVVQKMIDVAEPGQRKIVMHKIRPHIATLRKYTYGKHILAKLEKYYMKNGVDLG
In outline:
as §1

A further assay addresses PUM1 PUF domain R8-AFR (Homo sapiens, UniProt Q14671 828-1176, N1122A;Y1123F;Q1126R). The essentials: as §1
The next assay addresses PUM1 PUF domain R8-SWR (Homo sapiens, UniProt Q14671 828-1176, N1122S;Y1123W;Q1126R). The essentials: as §1
The next assay addresses PUM1 PUF domain R8-RYL (Homo sapiens, UniProt Q14671 828-1176, N1122R;Q1126L). The essentials:
as §1

A further assay deals with PUM1 PUF domain R5-RNR (Homo sapiens, UniProt Q14671 828-1176, C1007R;R1008N;Q1011R). The essentials: as §1
The target in the next assay is PUM1 PUF domain R5-RHI (Homo sapiens, UniProt Q14671 828-1176, C1007R;R1008H;Q1011I). The essentials: as §1
The target of the next assay is PUM1 PUF domain R3-LRA (Homo sapiens, UniProt Q14671 828-1176, C935L;Q939A). The essentials:
as §1

The next assay concerns the target PUM1 PUF domain R3-NPV (Homo sapiens, UniProt Q14671 828-1176, C935N;R936P;Q939V). In outline:
as §1

The target in the next assay is T2, PUM1 PUF domain R6-NFC (Homo sapiens, UniProt Q14671 828-1176, Y1044F;Q1047C).
T2 sequence: T1 sequence with Q216N, R220C
The essentials:
as §1

In the case of “GGCUAGAACUAGUGGAUCCCCCGGCGCCCGGCGGCUCGAGCCCGGGUAAGUGUAAAUCGUCUGCAUGCCGCCGGGCGCCAUGCCUGCAGGUCGACUCUAGAAAACAUG”, the binding signal in the assay with PUM1 PUF domain R1-KIR was 4.83 log2 enrichment (interaction score).

Regarding “GGCUAGAACUAGUGGAUCCCCCGGCGCCCGGCGGCUCGAGCCCGGGUAAGUGCAAAUAGUCUGCAUGCCGCCGGGCGCCAUGCCUGCAGGUCGACUCUAGAAAACAUG”, the binding signal with PUM1 PUF domain R6-QFR is 4.65 log2 enrichment (interaction score).

As to “GGCUAGAACUAGUGGAUCCCCCGGCGCCCGGCGGCUCGAGCCCGGGUAAGCGUAAAUAGUCUGCAUGCCGCCGGGCGCCAUGCCUGCAGGUCGACUCUAGAAAACAUG”, the figures for the binding signal in the assay with PUM1 PUF domain R8-AFR, with PUM1 PUF domain R8-SWR and with PUM1 PUF domain R8-RYL were 3.34 log2 enrichment (interaction score), 5.3 log2 enrichment (interaction score) and 5.95 log2 enrichment (interaction score), respectively.

With “GGCUAGAACUAGUGGAUCCCCCGGCGCCCGGCGGCUCGAGCCCGGGUAAGUGUCAAUAGUCUGCAUGCCGCCGGGCGCCAUGCCUGCAGGUCGACUCUAGAAAACAUG”, the binding signal in the assay with PUM1 PUF domain R5-RNR is 3.17 log2 enrichment (interaction score); with PUM1 PUF domain R5-RHI, 4.97 log2 enrichment (interaction score).

Take “GGCUAGAACUAGUGGAUCCCCCGGCGCCCGGCGGCUCGAGCCCGGGUAAGUGUAAGUAGUCUGCAUGCCGCCGGGCGCCAUGCCUGCAGGUCGACUCUAGAAAACAUG”: the binding signal with PUM1 PUF domain R3-LRA was 4.29 log2 enrichment (interaction score).

As for “GGCUAGAACUAGUGGAUCCCCCGGCGCCCGGCGGCUCGAGCCCGGGUAAGUGUAAUUAGUCUGCAUGCCGCCGGGCGCCAUGCCUGCAGGUCGACUCUAGAAAACAUG”, the binding signal with PUM1 PUF domain R3-LRA was 1.5 log2 enrichment (interaction score); with PUM1 PUF domain R3-NPV, 2.64 log2 enrichment (interaction score).

Consider “GGCUAGAACUAGUGGAUCCCCCGGCGCCCGGCGGCUCGAGCCCGGGUAAGUGUAAAUAGUCUGCAUGCCGCCGGGCGCCAUGCCUGCAGGUCGACUCUAGAAAACAUG”, for which the binding signal with PUM1 PUF domain R6-NFC is 3.34 log2 enrichment (interaction score); in the assay with PUM1 PUF domain R6-QFR, 7.93 log2 enrichment (interaction score); with PUM1 PUF domain R5-RHI, 3.02 log2 enrichment (interaction score); with PUM1 PUF domain R8-AFR, 3.56 log2 enrichment (interaction score); with PUM1 PUF domain R8-SWR it was 6.3 log2 enrichment (interaction score); with PUM1 PUF domain R8-RYL, 5.73 log2 enrichment (interaction score).

Take “GGCUAGAACUAGUGGAUCCCCCGGCGCCCGGCGGCUCGAGCCCGGGUAAGUGUUAAUAGUCUGCAUGCCGCCGGGCGCCAUGCCUGCAGGUCGACUCUAGAAAACAUG”: in the assay with PUM1 PUF domain R5-RHI, the binding signal is 5.86 log2 enrichment (interaction score).

(Values after article PMC8384837, “Expanding the binding specificity for RNA recognition by a PUF domain”.)
